“And” between values parts separate entries of the source, which are not always exact repeats. Equal values may be shown once. This is part of a sample that, as a whole, favours compounds with a hit. Of some 79,000 tested, about 15% had one in any assay. The source made the active and inactive calls. Cut-off read from the data, not from the text of the source: active = growth inhibition above about 70%; inactive = the rest.
Key:
[1] = NCI Yeast Anticancer Drug Screen. Data for the rad50 strain (AID 155);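 note: 0% = growth of vehicle-only cultures of the same strain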; details: S. cerevisiae rad50 strain growth inhibition, active compounds read high; at 50.0 µM unless noted
Method in brief: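 Cells are treated with compound, grown, and their growth is then scored against vehicle-only cultures of the same repair-deficient yeast strain.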

[2] = NCI Yeast Anticancer Drug Screen. Data for the mec2-1 strain (AID 157); details: S. cerevisiae mec2-1 strain, active compounds read high; at 50.0 µM unless noted
Method in brief: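 Readout is yeast growth inhibition, normalised to vehicle-treated controls, in the mec2-1 strain exposed to compound.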

[3] = NCI Yeast Anticancer Drug Screen. Data for the sgs1 mgt1 strain (AID 161);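 note: 0% = growth of cultures given vehicle only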; details: S. cerevisiae sgs1 mgt1 strain, active compounds read high; at 50.0 µM unless noted
Method in brief: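 Percent growth inhibition was derived by comparing compound-exposed mutant yeast with vehicle-exposed cultures. The strain carries alterations in DNA damage repair.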

[4] = NCI Yeast Anticancer Drug Screen. Data for the cln2 rad14 strain (AID 165);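 note: 0% = growth equal to vehicle treated cultures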; details: S. cerevisiae cln2 rad14 strain, active compounds read high; at 50.0 µM unless noted
Method in brief: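 Relative to vehicle controls, growth inhibition of compound-treated cln2 rad14 yeast was recorded.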

[5] = NCI Yeast Anticancer Drug Screen. Data for the bub3 strain (AID 167); details: S. cerevisiae bub3 mutant strain, active compounds read high; at 50.0 µM unless noted
Method in brief: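 Part of a panel of yeast mutants defective in DNA damage repair or cell cycle regulation. Each strain is grown with compound, and inhibition is calculated relative to solvent-treated cultures.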

[6] = NCI Yeast Anticancer Drug Screen. Data for the mlh1 rad18 strain (AID 175); details: S. cerevisiae mlh1 rad18 strain growth inhibition, active compounds read high; at 50.0 µM unless noted
Method in brief: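 Test agents were incubated with a yeast strain of defined genotype (DNA damage repair defect). Inhibition of growth was derived by comparison with vehicle-exposed cultures.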

Measured: growth inhibition

CC1(C)OC(CI)C(COS(C)(=O)=O)O1 (stereo not given)
inactive: [1] 3.7% | [2] 3.2% | [3] 3.7% | [4] -25.2% | [5] -11.3% | [6] -2.25%

O=Cc1c2cnc(c1O)CSCc1ccc(cc1)CSC2
inactive: [1] 9.55% | [2] 8.45% | [3] 9.35% | [4] -11.7% | [5] -2.9% | [6] 23.5%

O=[N+]([O-])c1ccc(-n2nnc(C3=NCCCN3)c2-c2ccc(Cl)cc2)cc1
inactive: [1] -11.3% | [2] -8.1% | [3] -5.75% | [4] 8.6% | [5] 5.55% | [6] -19.6%

O=C1CN(Cc2ccc3c(c2)OCO3)NO1
inactive: [1] 15.3% | [2] -1.25% | [3] -17.4% | [4] -4.5% | [5] -9.35% | [6] -26.5%

Cc1cc2ccccc2n1/C=C/C1=[N+](C)c2ccccc2C1(C)C
inactive: [1] 10.3% | [2] 6.25% | [3] 10.5% | [4] -38.9% | [5] 8.1% | [6] 25.9%

N#C/C(=C\c1c[nH]c2ccccc12)C(N)=O
inactive: [1] 13.6% and 2.05% | [2] 5.15% and -7.45% | [3] 7.3% | [4] 18.8% | [5] -7.3% | [6] 22.5% and 5.8%

O=C(NNC(=O)c1ccc2ccccc2c1)c1ccc(Cl)cc1
inactive: [1] -19.2% | [2] -51% | [3] -11% | [4] 3.55% | [5] -13.6% | [6] -9.75%

CC1Cn2c(Cc3ccccc3)nnc2S1 (stereo not given)
inactive: [1] -15.2% | [2] 1.25% | [3] 5.45% | [4] 19.5% | [5] -4.6% | [6] -4.75%

Cc1ccccc1NS(=O)(=O)N1CCCCC1
inactive: [1] -11.8% | [2] -24.4% | [3] -4.3% | [4] 18.9% | [5] 22.1% | [6] -5.65%

COC(=O)C(=O)C(C(=O)C(=O)Nc1cccc(C(C)=O)c1)c1nc2ccccc2[nH]c1=O (stereo not given)
inactive: [1] 2.7% | [2] -9.45% | [3] 2.15% | [4] 14.2% | [5] -18.9% | [6] 3.5%

COC(=O)c1ccccc1OC
inactive: [1] 20.1% | [2] 15.8% | [3] -2.2% | [4] 6.75% | [5] -2.05% | [6] 3.1%

O=C1NC(N2CCOCC2)=N/C1=C\c1ccc(Cl)cc1
inactive: [1] 1.75% | [2] 3.6% | [3] 4.9% | [4] -6.25% | [5] -11.1% | [6] -29.9%

CC(=O)NC(C)c1ccccc1 (stereo not given)
inactive: [1] -4.75% | [2] 40.1% | [3] 15.3% | [4] -11.9% | [5] -1.55% | [6] 3.3%

CS/C(=N\c1nccs1)NC(=O)c1cccc(Cl)c1
inactive: [1] 7.65% | [2] 20.4% | [3] 30.2% | [4] 18.8% | [5] 22.4% | [6] 10.8%

COc1ccc2cc3n(c(=O)c2c1OC)CCc1cc2c(cc1-3)OCO2
inactive: [1] 11.9% | [2] -20.7% | [3] 14.2% | [4] 25.4% | [5] 2.8% | [6] -0.45%

CS1(C)=Nc2c([N+](=O)[O-])cc([N+](=O)[O-])cc2S(=O)(=O)N=1
inactive: [1] -9.9% | [2] -12.1% | [3] -1.3% | [4] -15.9% | [5] -5% | [6] 6.55%

O=c1cc(N2CCOCC2)n2ccccc2n1
inactive: [1] -4.4% | [2] -4.15% | [3] 8% | [4] -20.6% | [5] -8.35% | [6] 8.1%

COC(=O)C(Br)C(Br)c1cc(OC)c(OC)c(OC)c1 (stereo not given)
inactive: [1] 48.2% | [2] 9.6% | [3] 2.3% | [4] 40% | [5] 10.4% | [6] 14.2%

CC(=O)NNC(=O)C(N)Cc1ccc(O)cc1 (stereo not given)
inactive: [1] 13.5% | [2] 23.1% | [3] 40.5% | [4] 12.2% | [5] 2.95% | [6] 14.8%

CC(=O)Oc1cccc2c1C(=O)c1c(OC(C)=O)cc(C)cc1C2=O
inactive: [1] 10.8% | [2] 5.35% | [3] 1.85% | [4] -0.85% | [5] -41% | [6] -15.6%

O=C(COc1ccc(Cl)cc1)N1CCN(C(=O)COc2ccc(Cl)cc2)c2ccccc21
inactive: [1] 11.7% | [2] 3.05% | [3] 23.9% | [4] 11.1% | [5] 11.6% | [6] -1.05%

NC(=O)c1ccccc1OC(=O)Nc1ccc(F)c([N+](=O)[O-])c1
inactive: [1] 3.75% | [2] 26.6% | [3] 12.4% | [4] -1.95% | [5] 20.7% | [6] 12.1%

C(=N\N(c1ccccc1)c1ccccc1)/C(c1ccccc1)c1ccccc1
inactive: [1] 2.55% | [2] -3.2% | [3] 1.9% | [4] -3.95% | [5] 2.2% | [6] -4.35%

O=C1NC(N/N=C\C(O)C(O)C(O)C(O)CO)=N/C1=C/c1ccc(Cl)cc1 (stereo not given)
inactive: [1] 28.1% and 32% | [2] 8.95% and 15.7% | [3] 1.45% and 10.8% | [4] -0.6% and 13.4% | [5] -0.2% and 6.45% | [6] 10.6% and 9.2%

O=C1N(Cc2ccccc2)CCN1Cc1ccccc1
inactive: [1] -37.1% | [2] -24.6% | [3] -11.7% | [4] 20.2% | [5] 0.6% | [6] -22.9%

COc1ccc(NS(=O)(=O)c2ccc(NC(CNC(C)S(=O)(=O)O)S(=O)(=O)O)cc2)cc1 (stereo not given)
inactive: [1] 18.1% | [2] 5.75% | [3] 29.3% | [4] 52.5% | [5] -0.85% | [6] 36.5%

OCC1OC(n2cnc3c2NC=NC[C@H]3O)C(O)C1O (stereo not given in full)
inactive: [1] 32.4% | [2] -3.8% | [3] 25.4% | [4] -7.55% | [5] 6.25% | [6] 25.8%

O=[N+]([O-])c1ccc(CC(Cl)c2ccccc2)cc1 (stereo not given)
inactive: [1] 40.8% | [2] 2.35% | [3] 39.5% | [4] -19.1% | [5] 29.8% | [6] 63%

O=[N+]([O-])c1ccc(/C=C(/c2ccc([N+](=O)[O-])o2)S(=O)(=O)c2ccccc2)cc1
inactive: [1] 64.8% | [2] 13.8% | [4] 43% | [5] -1.25% | [6] 60.5%
active: [3] 76.8%

CCN(CC)c1nc(Cl)nc(Nc2ccc3cc(-c4ccccc4)c(=O)oc3c2)n1
inactive: [1] -9.15% | [2] -24.9% | [3] -8.1% | [4] 8.05% | [5] -12.7% | [6] -7.25%

CC(=O)C(C)(CCN(C)C)c1ccccc1 (stereo not given)
inactive: [1] 6.5% | [2] 4.4% | [3] 7.45% | [4] -10.3% | [5] 6.55% | [6] 12.8%

O=C(Cc1csc(-c2nc(CC(=O)NNc3ccccc3)cs2)n1)NNc1ccccc1
inactive: [1] 12.7% | [2] -3.4% | [3] -27.9% | [4] -38.4% | [5] 2.75% | [6] -12.6%

Cc1cc2c(C)nn(Cc3ccccc3)c2c(C(N)=O)c1C
inactive: [1] 9.85% | [2] -6.65% | [3] -10% | [4] 35.6% | [5] -3.1% | [6] 51.4%

CCOc1ccc(N=Nc2c(N)nc(N)[nH]c2=O)cc1
inactive: [1] 26.3% | [2] 23.6% | [3] 17.4% | [4] 19.9% | [5] -1.25% | [6] 24.1%

Nc1n[n+](-c2cccc([N+](=O)[O-])c2)no1
inactive: [1] 32.4% | [2] 16.4% | [3] 69.5% | [4] 5.3% | [6] 32.5%
active: [5] 81.4%

c1ccc2c(c1)Cc1cc3ccccc3cc1C2
inactive: [1] -32.2% | [2] -44.9% | [3] -29.5% | [4] 0.75% | [5] -33.2% | [6] -27.8%

OC1(C#CC#CC2(O)CCCCC2)CCCCC1
inactive: [1] 12.9% | [2] 15.7% | [3] 0.2% | [4] 10.1% | [5] 3.4% | [6] 4.2%

CC[N+](CC)(CC)CCOC(=O)c1cc(OC)c(OC)c(OC)c1
inactive: [1] -16.4% | [2] -20.4% | [3] -2.35% | [4] 15.4% | [5] 4.1% | [6] -0.6%

O=c1[nH]c2[nH]c(=S)[nH]c(=O)c2[nH]1
inactive: [1] 6.3% | [2] 0.85% | [3] -8.5% | [4] -11.7% | [5] -3.4% | [6] -13.8%

COc1ccc(N/C=C/C2=[N+](C)c3ccccc3C2(C)C)c(OC)c1
inactive: [1] 1.85% and -24.3% | [2] -17.2% and -19.6% | [3] -8.5% and -20.9% | [4] 0.45% and -58.4% | [5] -5.55% and -2.4% | [6] 5.5% and -7.05%

— PubChem BioAssay (NCI)
